# “And” between values parts separate entries of the source, which are not always exact repeats. Equal values may be shown once. Values without a mark were called inactive. Records with an inconclusive call do not appear. Where a call stands in place of a potency, no number is given. The source made the active and inactive calls. Unless noted, calls come from the whole dose curve.
# Legend:
# [1] = biological target: Cytochrome P450 3A4 (Homo sapiens) (UniProt P08684); assay: qHTS Assay for Activators of Cytochrome P450 3A4 (AID 885; active = well fitted curve in the direction sought with a large enough effect; an effect the other way counts as inactive or inconclusive; note: nearly all actives have a fitted effect of over 65% in size); conditions: recombinant CYP3A4, Luciferin-PPXE luminescence, 60 min; series mostly up to 57.1 µM
# Chain of Cytochrome P450 3A4 (Homo sapiens) (P08684 whole entry, looked up): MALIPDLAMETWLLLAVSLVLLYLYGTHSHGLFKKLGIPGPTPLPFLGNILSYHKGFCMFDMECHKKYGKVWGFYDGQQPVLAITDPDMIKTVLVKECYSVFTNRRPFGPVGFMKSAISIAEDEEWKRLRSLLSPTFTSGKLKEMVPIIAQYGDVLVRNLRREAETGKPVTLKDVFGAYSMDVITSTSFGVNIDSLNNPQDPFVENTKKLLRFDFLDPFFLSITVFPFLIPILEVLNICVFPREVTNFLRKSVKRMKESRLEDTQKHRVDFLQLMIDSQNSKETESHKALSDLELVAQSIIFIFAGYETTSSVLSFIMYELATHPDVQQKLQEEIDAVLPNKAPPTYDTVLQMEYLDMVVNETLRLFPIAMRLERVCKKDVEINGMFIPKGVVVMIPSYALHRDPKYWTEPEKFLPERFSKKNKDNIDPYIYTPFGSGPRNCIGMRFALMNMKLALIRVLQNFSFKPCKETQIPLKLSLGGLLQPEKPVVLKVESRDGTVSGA
# Summary of the method: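 Activators are scored by enhanced luminescence from CYP3A4 conversion of luciferin-PPXE (25uM, equal to KM) to luciferin, after 60 min at RT with an NADPH-regenerating system.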
# [2] = biological target: Estrogen receptor (Homo sapiens) (UniProt P03372); assay: qHTS assay for small molecule antagonists of estrogen receptor alpha signaling (AID 588513; active = well fitted curve in the direction sought with a large enough effect in the signal ratio, with a control signal flat, not every such curve was filed as active; the % refers to the signal ratio); conditions: ER-alpha-UAS-bla HEK293, beta-lactamase ratio, antagonist mode; series mostly up to 76.9 µM
# Chain of Estrogen receptor (Homo sapiens) (P03372 whole entry, looked up): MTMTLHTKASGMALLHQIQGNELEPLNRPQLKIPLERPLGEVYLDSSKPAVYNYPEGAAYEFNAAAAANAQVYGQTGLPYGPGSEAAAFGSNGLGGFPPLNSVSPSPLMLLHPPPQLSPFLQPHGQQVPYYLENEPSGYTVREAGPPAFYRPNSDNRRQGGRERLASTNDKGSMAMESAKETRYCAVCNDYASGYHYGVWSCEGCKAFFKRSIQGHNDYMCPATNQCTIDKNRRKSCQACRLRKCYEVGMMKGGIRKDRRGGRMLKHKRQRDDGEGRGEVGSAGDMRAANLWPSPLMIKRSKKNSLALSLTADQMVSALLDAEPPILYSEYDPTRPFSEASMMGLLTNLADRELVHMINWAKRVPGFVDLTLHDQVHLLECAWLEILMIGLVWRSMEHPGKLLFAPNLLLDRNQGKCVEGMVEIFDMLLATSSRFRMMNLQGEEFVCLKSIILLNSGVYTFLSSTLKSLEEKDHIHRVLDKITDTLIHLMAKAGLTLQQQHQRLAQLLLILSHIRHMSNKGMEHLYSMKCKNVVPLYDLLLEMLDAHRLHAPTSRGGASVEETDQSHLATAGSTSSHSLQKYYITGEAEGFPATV
# Summary of the method: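 Antagonist mode: inhibition of 0.5 nM 17-beta-estradiol-driven beta-lactamase reporter in HEK 293 ER-alpha-UAS-bla cells, 18 h at 37C, CCF4 readout after 2 h at RT. Normalised to estradiol and DMSO; titration fitted to Hill.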
# [3] = biological target: Androgen receptor (Homo sapiens) (UniProt P10275); assay: qHTS assay for small molecule agonists of androgen receptor signaling (AID 588515; active = well fitted curve in the direction sought with a large enough effect in the signal ratio, with a control signal flat; the % refers to the signal ratio); conditions: AR-UAS-bla HEK293, beta-lactamase ratio, agonist 16 h; hits give high values
# Chain of Androgen receptor (Homo sapiens) (P10275 whole entry, looked up): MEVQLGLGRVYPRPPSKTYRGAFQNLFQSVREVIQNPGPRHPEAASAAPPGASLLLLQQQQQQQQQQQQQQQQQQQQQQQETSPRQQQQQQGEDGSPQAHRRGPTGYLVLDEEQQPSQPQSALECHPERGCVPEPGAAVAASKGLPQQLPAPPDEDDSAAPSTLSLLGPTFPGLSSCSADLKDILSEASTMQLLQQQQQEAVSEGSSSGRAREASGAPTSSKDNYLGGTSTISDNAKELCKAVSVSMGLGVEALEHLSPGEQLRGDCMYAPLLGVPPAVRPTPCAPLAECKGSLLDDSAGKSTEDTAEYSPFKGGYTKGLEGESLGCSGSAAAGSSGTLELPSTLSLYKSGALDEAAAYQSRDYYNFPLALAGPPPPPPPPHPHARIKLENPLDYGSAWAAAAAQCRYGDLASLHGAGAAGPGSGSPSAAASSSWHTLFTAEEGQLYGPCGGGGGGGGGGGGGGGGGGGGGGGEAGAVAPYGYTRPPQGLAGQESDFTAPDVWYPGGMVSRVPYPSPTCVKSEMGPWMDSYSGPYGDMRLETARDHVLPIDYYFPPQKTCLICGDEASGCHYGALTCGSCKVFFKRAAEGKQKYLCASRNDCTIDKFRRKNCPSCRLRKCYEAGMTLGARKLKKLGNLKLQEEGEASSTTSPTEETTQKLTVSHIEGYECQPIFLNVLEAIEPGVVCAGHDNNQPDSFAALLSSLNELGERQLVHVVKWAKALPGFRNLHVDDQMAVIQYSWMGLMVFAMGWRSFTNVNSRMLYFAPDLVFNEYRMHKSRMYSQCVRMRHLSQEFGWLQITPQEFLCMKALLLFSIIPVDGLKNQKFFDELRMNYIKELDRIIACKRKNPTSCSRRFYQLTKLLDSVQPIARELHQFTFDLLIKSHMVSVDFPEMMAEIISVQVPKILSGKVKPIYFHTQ
# Summary of the method: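 Stimulation of an AR-responsive β-lactamase reporter in GripTite HEK293 cells was measured after 16 h compound exposure at 37 °C, via CCF4 fluorescence after 2 h RT. EC50 from Hill fits, normalized to R1881 at 30 nM.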
# [4] = biological target: Bile acid receptor (Homo sapiens) (UniProt Q96RI1); assay: qHTS assay for small molecule antagonists of farnesoid X receptor signaling (AID 588526); conditions: HEK293T FXR-UAS-bla, beta-lactamase ratio, antagonist mode; series mostly up to 76.7 µM
# Chain of Bile acid receptor (Homo sapiens) (Q96RI1 whole entry, looked up): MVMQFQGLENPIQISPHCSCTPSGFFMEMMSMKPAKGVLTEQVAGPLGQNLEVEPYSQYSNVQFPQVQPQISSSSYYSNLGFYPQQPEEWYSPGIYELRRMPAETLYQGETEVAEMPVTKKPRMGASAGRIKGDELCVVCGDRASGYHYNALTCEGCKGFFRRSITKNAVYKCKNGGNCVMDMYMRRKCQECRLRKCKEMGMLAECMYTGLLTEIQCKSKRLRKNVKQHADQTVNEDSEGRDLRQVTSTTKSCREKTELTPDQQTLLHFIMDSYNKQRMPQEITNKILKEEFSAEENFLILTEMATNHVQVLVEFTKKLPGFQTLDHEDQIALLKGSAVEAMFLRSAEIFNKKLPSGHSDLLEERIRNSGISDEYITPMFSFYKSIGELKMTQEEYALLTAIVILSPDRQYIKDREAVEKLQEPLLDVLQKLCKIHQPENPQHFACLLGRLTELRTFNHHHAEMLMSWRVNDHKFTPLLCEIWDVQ
# Summary of the method: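 Beta-lactamase reporter antagonist mode: HEK293T FXR-UAS-bla cells, titrated compound, CDCA stimulation, 16 h 37 C, CCF4 dye 2 h RT. Data normalized to CDCA 50 uM and DMSO; Hill-fit IC50.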
# [5] = Confirmation and Secondary Assay for Modulators of Hemoglobin Beta Chain Splicing at IVS2 654 locus (AID 910; active = well fitted curve in the direction sought with a large enough effect; an effect the other way counts as inactive or inconclusive;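 note: HeLa cells stably carrying EGFP split by mutant beta-globin IVS2-654 intron; per-well total GFP intensity by laser scanning cytometry after 2-day treatment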); conditions: HeLa EGFP-654 splicing reporter, GFP fluorescence, 48 h; series mostly up to 38.3 µM
# Summary of the method: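 Readout: per-well total peak green fluorescence (488 nm ex, 500–520 nm em) from objects 5–250 µm, reflecting correct splicing of an EGFP-654 reporter. Compounds were applied for 2 days at 37 °C to overnight-plated HeLa EGFP-654 cells; controls were DMSO and 500 nM IVS2-654 PNA.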
# [6] = Confirmation and Secondary Assay for Modulators of Hemoglobin Beta Chain Splicing at IVS2 705 locus (AID 930; active = well fitted curve in the direction sought with a large enough effect; an effect the other way counts as inactive or inconclusive;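 note: HeLa cells stably expressing the EGFP-705 splicing reporter; GFP fluorescence per well restored by corrected splicing of the IVS2-705 intron in EGFP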); conditions: HeLa EGFP-705 splicing reporter, GFP fluorescence, 48 h; series mostly up to 38.3 µM
# Summary of the method: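 Fluorescence gain (488 nm laser, 500-520 nm PMT) reflects restored correct splicing of a mutant IVS2-705 intron inside EGFP in stably transfected HeLa cells after 2-day compound treatment.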
# [7] = biological target: Bile acid receptor (Homo sapiens) (UniProt Q96RI1); assay: qHTS assay for small molecule agonists of farnesoid X receptor signaling (AID 588527); conditions: HEK293T FXR-UAS-bla, beta-lactamase ratio, 16 h; hits give high values
# Summary of the method: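 Read-out: beta-lactamase reporter fluorescence with CCF4 substrate in GeneBLAzer FXR-UAS-bla HEK293T cells, after 16 h compound exposure at 37 C. Response scaled between DMSO basal (0%) and chenodeoxycholic acid at 100 uM (100%).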
structure (smiles),measurement,setting,value
Nc1ccc2ccccc2c1,Potency,[1],inactive
same,Potency,[2],inactive
CC(C)CC(C)N (stereo not given),Potency,[2],inactive
CCOP(=S)(OCC)SCCSCC,Potency,[1],inactive
BrCC(Br)C1CCC(Br)C(Br)C1 (stereo not given),activation,[3],1.31%
C=CCBr,Potency,[2],inactive
same,outcome,[4],inactive
ClCC(Br)CBr (stereo not given),Potency,[2],inactive
S=c1[nH]c2ccccc2[nH]1,Potency,[1],inactive
same,activation,[3],-0.602%
CC12CC1(C)C(=O)N(c1cc(Cl)cc(Cl)c1)C2=O (stereo not given),activation,[3],-2.56% and 15.9%
CC(C)OS(C)(=O)=O,Potency,[2],inactive
same,outcome,[4],inactive
Cl/C=C\Cl,Potency,[2],inactive
CCCN(CCC)c1c([N+](=O)[O-])cc(C(F)(F)F)cc1[N+](=O)[O-],Potency,[1],inactive
same,outcome,[5],inactive
same,outcome,[6],inactive
same,activation,[3],-14.6% and 7.28%
same,outcome,[4],inactive
C=CCCC#N,outcome,[4],inactive
same,activation,[7],-0.315%
Cc1ccc(N)c(C)c1,outcome,[4],inactive
same,activation,[7],3.12%
COc1cc(-c2ccc(N)c(OC)c2)ccc1N,Potency,[1],inactive
BrC(Br)Br,outcome,[4],inactive
same,activation,[7],-2.73%
ClCc1ccccn1,Potency,[2],inactive
Cc1cc(-c2ccc(N)c(C)c2)ccc1N,Potency,[1],inactive
same,Potency,[2],inactive
COC(=O)Nc1nc2ccccc2[nH]1,activation,[3],10.4% and 9.09%
CC(C)[C@]12CC(=O)[C@H](C)[C@H]1C2,outcome,[4],inactive
same,activation,[7],-2.27% and 5.04%
Nc1ccccc1-c1ccccc1,Potency,[2],inactive
Oc1cccc(Cl)c1Cl,Potency,[2],inactive
N#CCCCCC#N,outcome,[4],inactive
same,activation,[7],-2.39%
C/C=C/CC#N,outcome,[4],inactive
same,activation,[7],-1.31%
CC(C#N)CCC#N (stereo not given),Potency,[2],inactive
CCOS(C)(=O)=O,outcome,[4],inactive
same,activation,[7],1.7%
Cc1ccc(N)cc1N,Potency,[2],inactive
same,outcome,[4],inactive
same,activation,[7],0.164% and -1.15%
N#CCBr,outcome,[4],inactive
same,activation,[7],-0.961%
O=C(O)c1cc(Cl)ccc1Cl,outcome,[4],inactive
same,activation,[7],-1.21%
O=P(OCCCl)(OCCCl)OCCCl,outcome,[4],inactive
same,activation,[7],-0.898%
CCCCOCC1CO1 (stereo not given),Potency,[2],inactive
same,outcome,[4],inactive
ClCCOCCCl,outcome,[4],inactive
same,activation,[7],-1.24%
Brc1cccc(-c2ccccc2)c1,Potency,[2],inactive
same,outcome,[4],inactive
same,activation,[7],-2.22%
Cc1ccc(N)c(N)c1,Potency,[1],inactive
CC(=O)CCC(C)=O,Potency,[2],inactive
CC(C)(OOC(C)(C)c1ccccc1)c1ccccc1,activation,[3],9.96%
same,outcome,[4],inactive
O=S(=O)(Cl)c1ccccc1,outcome,[4],inactive
same,activation,[7],1.82%
NNC(N)=S,Potency,[2],inactive
same,outcome,[4],inactive
Oc1cc(Cl)ccc1Cl,Potency,[1],inactive
ClC=CCl,Potency,[2],inactive
Nc1ccc(Oc2ccc(N)cc2)cc1,Potency,[1],inactive
CC(Cl)CCl (stereo not given),Potency,[2],inactive
C=CC(=O)OCC(C)C,Potency,[2],inactive
O=[N+]([O-])c1cccc(O)c1,outcome,[4],inactive
same,activation,[7],-2.84%
C=C(C)CCl,Potency,[2],inactive
same,activation,[3],8.69%
same,outcome,[4],inactive
same,activation,[7],-1.8%
Nc1ccc(Cc2ccc(N)cc2)cc1,Potency,[1],inactive
same,outcome,[4],inactive
CCCCC(=O)Cl,outcome,[4],inactive
same,activation,[7],3.38%

# From PubChem BioAssay (NCATS)
